Screening data from PubChem BioAssay.
rTrxR1 inhibitor: qHTS Assay for Inhibitors of Mammalian Selenoprotein Thioredoxin Reductase 1 (TrxR1): qHTS | recombinant rTrxR1, NADPH fluorescence consumption, selenite substrate | Potency, µM (doses to about 114 µM), without a hit: at the highest dose activity change, negative = inhibition, hits mostly inhibitors | 390,000 compounds, 1% hits | AID 588453, 2011; also: potency is read from the fitted curve at half-maximal effect; nearly all actives have a fitted effect of over 65% in size
Target sequence (O89049 whole entry, looked up): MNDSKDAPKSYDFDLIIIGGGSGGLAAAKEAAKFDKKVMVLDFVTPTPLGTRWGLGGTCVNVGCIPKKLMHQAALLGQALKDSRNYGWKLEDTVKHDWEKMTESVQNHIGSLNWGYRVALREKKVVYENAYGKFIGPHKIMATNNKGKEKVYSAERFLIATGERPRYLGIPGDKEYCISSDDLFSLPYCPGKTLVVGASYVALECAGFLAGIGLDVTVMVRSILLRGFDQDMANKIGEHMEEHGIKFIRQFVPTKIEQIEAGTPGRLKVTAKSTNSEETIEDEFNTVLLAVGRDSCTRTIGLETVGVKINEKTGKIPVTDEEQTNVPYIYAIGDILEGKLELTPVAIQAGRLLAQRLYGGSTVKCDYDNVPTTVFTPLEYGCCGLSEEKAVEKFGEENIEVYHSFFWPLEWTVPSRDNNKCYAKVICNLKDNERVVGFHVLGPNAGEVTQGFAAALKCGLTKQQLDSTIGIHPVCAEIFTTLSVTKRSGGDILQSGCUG
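Rat TrxR1 (90 nM in the dispensed reagent) was pre-reduced with 400 uM NADPH for 5 min at room temperature, then incubated with compound for 15 min. After 400 uM selenite was added, NADPH fluorescence (Ex 340/Em 450 nm) was followed for 8 min.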
VP16 counter: VP16 counterscreen qHTS for inhibitors of ROR gamma transcriptional activity. Potency, µM (series often up to 53.6 µM), for inactives: top-dose activity, negative = inhibition, usual class: inhibitors. 310,000 compounds, 3.5% hits. AID 2546, 2010. Drosophila S2 Gal4-VP16 UAS-luciferase, luminescence, 20 h;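 also: Gal4-VP16 expression switched on by copper sulfate through the metallothionein promoter; potency is read from the fitted curve at half-maximal effect; nearly all actives have a fitted effect of over 50% in size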
RORg inh: qHTS for inhibitors of ROR gamma transcriptional activity; 310,000 compounds, 5.4% hits; Potency, µM (doses to about 53.6 µM), without a hit: top-dose activity change, negative = inhibition, hits mostly inhibitors; AID 2551, 2010; Drosophila S2 Gal4-RORgamma UAS-luciferase reporter, 20 h; also: potency is read from the fitted curve at half-maximal effect; nearly all actives have a fitted effect of over 60% in size
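Read-out: Photinus luciferase luminescence; inhibitors lower reporter signal. Insect Schneider cells with Gal4-ROR gamma fusion under metallothionein promoter, UAS reporter; 700 uM final copper sulfate induction, 20 hr, ambient temperature.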
TrxR1 substrate: qHTS Assay for Substrates of Mammalian Selenoprotein Thioredoxin Reductase 1 (TrxR1): qHTS; purified TrxR1 substrate turnover, NADPH consumption readout; 390,000 compounds, 0.01% hits; Thioredoxin reductase 1, cytoplasmic (Rattus norvegicus), O89049; AID 588456, 2011; Potency, µM (series often up to 114 µM), inactives show at the top dose activity change, negative = substrate turnover; also: potency is read from the fitted curve at half-maximal effect; nearly all actives have a fitted effect of over 50% in size
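Rat TrxR1, dispensed at 90 nM, was prereduced with 400 uM NADPH (final) for 5 min at ~22 deg C, then incubated with compound 15 min before 400 uM selenite. A first-read NADPH fluorescence drop versus no-compound background flagged substrates.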
GALK inhibitor: qHTS Assay for Inhibitors of Human Galactokinase (GALK); P51570; Purified GALK, Kinase-Glo residual ATP luminescence; Potency, µM (titrated, usually from 57.5 µM), inactives show at the top dose activity change, negative = inhibition, most hits filed as inhibitors; 270,000 compounds, 0.007% hits; AID 1868, 2009; also: potency is read from the fitted curve at half-maximal effect
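5 nM enzyme, 35 uM ATP, 100 uM galactose, 20 mM HEPES pH8.0, 5 mM MgCl2; 1 h RT; residual ATP by Kinase-Glo Plus luminescence, qHTS format.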
Coupling enz: qHTS Assay for Inhibitors of Fructose-1,6-bisphosphate Aldolase from Giardia Lamblia: Coupling assay counterscreen. 290,000 compounds, 0.67% hits. coupling enzyme system counterscreen, AmpLite Red fluorescence. AID 2472, 2010. activity change, negative = inhibition, % at 58.2 µM, hits read low; in the data active = activity change below about -30%
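First, compound is pin-transferred into glyceraldehyde-3-phosphate coupling-enzyme reagent at 57.5 uM final and held 10 min at RT. Next, substrate, coupling system and AmpLite Red are added. After 20 min RT, fluorescence (525/598 nm) is read.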
* hit, by the source's call; ? = inconclusive; / = no result given; [ ] = remark or other dose. Hits are enriched below; roughly 5.9% of the tested compounds scored in any of these assays. Unless noted, calls follow the shape of the dose curve; as a rule, active = well fitted curve in the direction sought with a large enough effect; inconclusive = small, poorly fitted or top-dose-only effect, or another doubt; inactive = no such curve, though single readings can be large; an effect the other way counts as inactive or inconclusive. % is scaled to controls: 0 for no effect and ±100 for the full control effect.

SMILES	rTrxR1 inhibitor	VP16 counter	RORg inh	TrxR1 substrate	GALK inhibitor	Coupling enz
Cc1ccc2nc(-c3ccco3)c(Nc3ccc4c(c3)OCCO4)n2c1	11.0%	/	/	25.2%	/	/
Cc1nc2cc(-c3ccc(Cl)cc3)nn2c(NCCN(C)C)c1C	11.8%	5.62µM*	1.26µM*	-1.0%	-1.0%	-0.1
O=C(Cn1c(=O)[nH]c2ccccc2c1=O)N1CCN(c2cccc(Cl)c2)CC1	19.9%[57.1 µM]	-4.0%	5.0%	9.7%	8.8%	2.4
CCN1CCN(C(=O)c2c(-c3ccccc3)noc2C)CC1	4.4%[57.1 µM]	6.9%	-6.0%	3.1%[57.1 µM]	-2.0%	-0.5
C=CCn1c(O)c(CN2CCN(Cc3ccccc3)CC2)c(C)c(C#N)c1=O	-26.9%	5.6%	23.4%	-1.0%	-0.1%	-42.1*
COc1ccccc1Nc1nc(C)cc(C)c1C(N)=O	-13.0%	2.0%	6.8%	-9.7%	-0.6%	1.2
CCCn1nc(C(=O)Nc2nc3ccccc3[nH]2)c2ccccc2c1=O	28.5%	20µM*	12.6µM*	0.7%	-0.3%	2.3
CSCC[C@H](NC(=O)OC(C)(C)C)C(=O)N/N=C/c1cccc2cccnc12	-6.8%	15.8µM*	7.08µM*	-8.4%	0.4%	0.3
Fc1ccc2nc(Nc3nc4cc5c(cc4s3)OCCO5)sc2c1	-1.6%	12.6µM*	11.2µM*	9.6%	-0.3%	-2.2
COc1ccc(-c2nc(CS(=O)CC(=O)NC3CCCC3)c(C)o2)cc1 (stereo not drawn)	?	4.7%	0.3%	8.1%	-1.2%	0.3
O=C(NNC(=O)c1cccs1)c1ccc(S(=O)(=O)N2CCCCC2)cc1	-20.1%	?	4.6%	-16.9%	/	-0.2
CC(C)(C)C(=O)Nc1cc2nn(-c3ccccc3)nc2cc1Cl	-1.9%[57.1 µM]	3.55µM*	0.631µM*	36.8%[57.1 µM]	0.8%	0.3
Cc1ccnc(NC(=O)CCCOc2ccc(Cl)cc2C)c1	/	2.2%	-27.9%	/	10.7%	-0.8
COc1cc2c3nnc(-c4ccc(F)cc4)c-3cn(Cc3ccc(F)cc3)c2cc1OC	18.3%[57.1 µM]	4.7%	?	19.8%[57.1 µM]	1.7%	3.2
O=C(COC(=O)c1ccccn1)Nc1ccc2c(c1)OCO2	18.1%	-1.2%	27.0%	-1.0%	1.0%	-6.0
CCc1nnc(NS(=O)(=O)c2ccc(NC(=S)NC(=O)c3ccc(Br)cc3)cc2)s1	50.1µM*	-6.7%	32.4%[10 µM]	-19.2%	-0.3%	8.3
COc1ccc(-n2c(=S)[nH]c3cc(C(=O)N4CCN(c5ccccc5)CC4)ccc3c2=O)c(OC)c1	-15.6%	12.6µM*	?	-1.1%	14.6%	-0.1
Cc1ccc(/C=N/Nc2ccc(C(=O)O)cc2)o1	-1.9%	0.398µM*	0.316µM*	-11.4%	2.1%	4.5
CCOc1ccc(N=Cc2ccccc2O)cc1	-1.0%	/	/	-1.3%	/	/
NNc1nc(-c2ccccc2)c2cc(Cl)ccc2n1	23.5%[57.1 µM]	-23.8%	12.6µM*	4.9%[57.1 µM]	-0.6%	1.2
CC(/C=N/Nc1nc(C)cc(C)n1)=C\c1ccc(C(C)C)cc1	-7.8%	?	11.2µM*	-14.6%	/	-1.2
C=CCN(CC=C)c1ccc(N2C(=O)C3CCCCC3C2=O)cc1[N+](=O)[O-] (stereo not drawn)	11.4%	22.4µM*	-35.1%	0.3%	-2.1%	-1.7
CCC1(CC)CNC(=O)NC1	15.7%	/	/	2.1%	/	/
CCOC(=O)C1CCCN(C2=C(NS(=O)(=O)c3ccc(Br)cc3)C(=O)c3ccccc3C2=O)C1 (stereo not drawn)	19.9%	-13.5%	-17.0%	-2.2%	2.4%	-37.5*
CCCCn1c(N)c(N(CCC(C)C)C(=O)C2CCCO2)c(=O)[nH]c1=O (stereo not drawn)	-6.6%	/	/	-7.5%	/	/
CCCCNCCS(=O)(=O)NCc1ccccc1OC	17.2%	/	/	4.8%	/	/
